# Results from PubChem BioAssay (Tox21).
# Records with an inconclusive call do not appear. Entries that show only a call come without a potency. Activity calls are given as the source filed them. The call rests on the fitted dose curve; in most records, active means well fitted activation curve with a large enough effect in the repeat runs; inconclusive means weak or mixed curves; inactive means flat fitted curve, though single readings scatter.
# Assay: A CellTox Green Cytotoxicity Assay to monitor cytotoxicity in HEK293 cells - 8 hour (AID 1224884); further: nearly all actives have a fitted effect of over 35% in size
# Conditions: CellTox Green fluorescence; series mostly up to 76.8 µM
# Excerpt: National Center for Advancing Translational Sciences [NCATS]
# NIH Chemical Genomics Center [NCGC]
# U.S. Environmental Protection Agency [EPA]
# National Institutes of Environmental Health Sciences [NIEHS]
# National Toxicology Program [NTP]
# Cell-based models are critical for drug discovery. Determining the natural cytotoxic effects resulting from test compounds is an essential research activity. A CellTox Green Cytotoxicity Assay to monitor cytotoxicity in real time of continues cell culture during 40 hours of the compound treatment was used to screen Tox21 10K library compounds in Hek293 cells. CellTox Green Cytotoxicity Assay is a nonlytic, homogeneous, biofluorescent method to measure cytotoxicity in cell culture after experimental manipulation. The assay system uses a proprietary asymmetric cyanine dye that is excluded from viable cells but preferentially stains the dead cell's DNA. […] Viable cells produce no appreciable increases in fluorescence. Therefore, the fluorescence signal produced by the binding interaction with dead cell DNA is proportional to cytotoxicity.
# The mixture of Hek293 cell suspension and reagents were dispensed at 600cells/6 ul/well in 1536-well tissue culture treated black solid bottom plates using a Multidrop dispenser. After the assay plates were incubated at a 37 C/5% CO2 incubator for 5 hours, 23 nL of compounds dissolved in DMSO, positive and negative controls was transferred to the assay plate by a pintool work station. The plates were incubated at 37 C for 40 hours. The fluorescence intensity were measured at 0h, 8h, 16h, 24h, 32h and 40h time points using ViewLux plate reader during compound treatment.
row,Structure (SMILES),Potency
1,CCCCC(CC)COC(=O)c1ccccc1 (stereo not given),inactive
2,Cc1ccccc1C,inactive
3,O=P(O)(O)OCC(O)CO (stereo not given),inactive
4,Cc1ccc(S(=O)(=O)NC(=O)NC2CCCCCCC2)cc1,inactive
5,OC[C@@H](O)[C@H](O)[C@@H](O)[C@@H](O)CO,inactive
6,CC(C)(CO)[C@@H](O)C(=O)NCCCO,inactive
7,CC(C)C(=O)Nc1cccc(C(F)(F)F)c1,inactive
8,CCOC(=O)CCCCCCCCC(=O)OCC,inactive
9,CNCc1ccccc1,inactive
10,C=COCCOCCOC=C,inactive
11,COc1ccc(OC)c(NC(=O)CC(C)=O)c1,inactive
12,C=C(C)C(=O)OC1CC(C)CC(C)(C)C1 (stereo not given),inactive
13,Nc1nc(=O)n([C@@H]2O[C@H](CO)[C@@H](O)[C@@H]2F)cc1I,inactive
14,Cc1c(C(C)C)c(=O)n(-c2ccccc2)n1C,inactive
15,NS(=O)(=O)c1ccc(Cl)c(S(N)(=O)=O)c1,inactive
16,CC(=O)N(CC(O)CO)c1c(I)c(C(=O)NCC(O)CO)c(I)c(C(=O)NCC(O)CO)c1I (stereo not given),inactive
17,CCCCCCCC[Si](OCC)(OCC)OCC,inactive
18,CCCCOC(=O)[C@@H](C)Oc1ccc(Oc2ccc(C(F)(F)F)cn2)cc1,inactive
19,CCCCC(CC)CNC(=O)CC(C)OC(=O)CCC(=O)O (stereo not given),inactive
20,Cc1ncc([N+](=O)[O-])n1CC(O)CCl (stereo not given),inactive

row,Structure (SMILES),Potency
1,Cn1c(=O)c2c(ncn2CC2OCCO2)n(C)c1=O,inactive
2,CN(C)CCOCCN(C)CCO,inactive
3,CCC(C)(C)C1CCC(=O)CC1,inactive
4,C/C=C(\C)C(=O)OCC/C=C\CC,inactive
5,Nc1cc(C(=O)O)ccc1Cl,inactive
6,CCOC(=O)CCc1ccccc1,inactive
7,CN[C@@H]1[C@H](O)[C@H](NC)[C@H]2O[C@@]3(O)C(=O)C[C@@H](C)O[C@H]3O[C@@H]2[C@H]1O,inactive
8,O=C1c2ccccc2-c2ccccc21,inactive
9,CCN(CC)C(=O)C1CN2CCc3cc(OC)c(OC)cc3C2CC1OC(C)=O (stereo not given),inactive
10,CC(=O)OCC(=O)[C@@]1(O)[C@H](OC(C)=O)C[C@H]2[C@@H]3CCC4=CC(=O)C=C[C@]4(C)[C@@]3(F)[C@@H](O)C[C@@]21C,inactive
11,CC(=O)N1CCN(c2ccc(O)cc2)CC1,inactive
12,O=C(c1ccc2c(c1)C(=O)OC2=O)c1ccc2c(c1)C(=O)OC2=O,inactive
13,CC(C)C(=O)c1ccccc1,inactive
14,CCOC(=O)C(C)(C)C,inactive
15,c1ccccc1,inactive
16,Cc1ccccc1C(=O)N1CC/C(=N\OS(=O)(=O)O)c2ccc(Cl)cc21,inactive
17,CCCCCCCCCOCC1CO1 (stereo not given),inactive
18,OC(CCN1CCCCC1)(c1ccccc1)c1ccccc1,inactive
19,CCCCC(=O)N(C)C,inactive
20,C=CCOc1c(Br)cc(Br)cc1Br,inactive
